Results on 40 compounds are retold here after PubChem BioAssay (Tox21).

The structures appear in SMILES notation. Records with an inconclusive call do not appear. A call without a number means that no potency is given here. Calls of active or inactive are those of the source. Calls come from the whole dose curve; as a rule, active = well fitted cell-killing curve with a large enough effect in the repeat runs; inconclusive = weak or mixed curves; inactive = flat fitted curve, though single readings scatter.

The assay is described as follows: qHTS assay to identify small molecule antagonists of the estrogen related receptor (ERR) signaling pathway from Tox21 library - cell viability counter screen (AID 1224834). Note: nearly all actives have a fitted effect of over 30% in size. Conditions: ERR reporter cells viability, CellTiter-Fluor, 17.5 h; series mostly up to 92.4 µM. The text has this: National Center for Advancing Translational Sciences [NCATS]
NIH Chemical Genomics Center [NCGC]
U.S. Environmental Protection Agency [EPA]
National Institutes of Environmental Health Sciences [NIEHS]
National Toxicology Program [NTP]
U.S. Food and Drug Administration [FDA]
Estrogen related receptors (ERRs), the first orphan nuclear receptors discovered, play an important role in the control of cellular energy metabolism. ERRs are required for high-energy production in response to the environmental challenges. ERR-alpha was also identified as an adverse marker for breast cancer progression; ERR-alpha-positive tumors have a poor prognosis. To screen and to identify environmental compounds that perturb the ERR signaling pathways could provide valuable information for potential therapeutic or preventive measures in the treatment of metabolic disease. To differentiate true ERR antagonists or agonist from cytotoxic substances, the assay is multiplexed with cell viability assay.
Tox21 Assay Protocol Summary:
The ERR cells were dispensed at 2,000 cells/5 ul/well in 1536-well white plates using a Multidrop dispenser. After the assay plates were incubated at a 37 C/5% CO2 incubator for 6 hours, 23 nL of compounds dissolved in DMSO, positive and negative controls or DMSO only was transferred to the assay plate by a pin tool. The plates were incubated at 37 C for 17.5 hours. 1 ul/well of CellTiter-Fluor reagent was added into the assay plates using a Flying Reagent Dispenser. After 30-minute incubation at 37 C/5% CO2, the fluorescence intensity in the plates was measured using a ViewLux plate reader.
For orientation: qHTS replaces the single test concentration by a dilution series.
Regarding `CC(C)(C)c1cc(Cc2cc(C(C)(C)C)c(O)c(C(C)(C)C)c2)cc(C(C)(C)C)c1O`, the Potency entry is “inactive”.
With `OCc1ccccc1`, the Potency result is “inactive”.
For `CC(C)CC(=O)CC(C)CC(C)C` (stereo not given) the value was “inactive”; for `CC(O)CC(C)(C)O` (stereo not given), “inactive”.
Then `CCCOC(=O)c1ccccc1`, with “inactive”; and `N[C@H](Cc1c[nH]c2ccccc12)C(=O)O`, with “inactive”; and `CCOCCOCCOCCO`, with “inactive”.
Then `Cc1ccc2ncccc2c1`, with “inactive”; and `CCCCCCCCCCN`, with “inactive”.
Turning to `COc1ccc(OC)cc1`, the Potency result is “inactive”.
Turning to `CC1(C)NC(=O)NC1=O`, the Potency result is “inactive”.
`CCNc1ccccc1`: the Potency entry is “inactive”.
Then `COC(=O)CCCC(=O)OC`, with “inactive”; and `Cc1ccc([N+](=O)[O-])cc1S(=O)(=O)O`, with “inactive”.
For `CN(C)c1ccc(Cc2ccc(N(C)C)cc2)cc1` the value was “inactive”; for `CC(C)CCCCCCCOC(=O)CCCCC(=O)OCCCCCCCC(C)C`, “inactive”.
Then `NCCCCCCN`, with “inactive”.
Regarding `CC(=O)Oc1ccc(C)cc1`, the Potency result was “inactive”.
For `CCCCCC(=O)O` the value was “inactive”.
For `OCc1cccc(Oc2ccccc2)c1`, the Potency entry was “inactive”.
Consider `C=C(C)CNCC`, for which the Potency result is “inactive”.
For `N#Cc1ccccc1` the value was “inactive”; for `O=C(O)c1ccccc1C(=O)O`, “inactive”.
Then `CSc1ccc(Cl)cc1`, with “inactive”.
In the case of `COc1ccc(N)c(C)c1`, the Potency entry was “inactive”.
For `C=CCCCCCCCCC(=O)O` the value was “inactive”; for `CC(=O)CC(C)(C)O`, “inactive”.
Then `CC(=O)OCc1ccco1`, with “inactive”; and `CN/C(=C\[N+](=O)[O-])NCCSCc1csc(CN(C)C)n1`, with “inactive”; and `C=CC[N+](C)(C)CC=C`, with “inactive”.
Then `O=C(O)c1ccc(S(=O)(=O)N(Cl)Cl)cc1`, with “inactive”.
For `CCCCCCCCCCCCCCCCO`, the Potency entry is “inactive”.
Then `O=C(O)c1ccc(C(=O)O)c(C(=O)O)c1`, with “inactive”; and `CC(=O)c1ccc(O)cc1`, with “inactive”.
Then `COC(=O)c1cccnc1`, with “inactive”; and `COc1ccc(C)cc1N`, with “inactive”; and `CC(CCl)OP(=O)(OC(C)CCl)OC(C)CCl` (stereo not given), with “inactive”.
On to `Cc1ccc(S(=O)(=O)N=C=O)cc1`, for which the Potency result is “inactive”.
Then `CC(CCO)CC(C)(C)C` (stereo not given), with “inactive”; and `C=Cc1ccc(C)cc1`, with “inactive”.
